Consider 32 compounds from PubChem BioAssay (NCATS).

Records with an inconclusive call do not appear. The source made the active and inactive calls. Calls come from the whole dose curve; as a rule, active = well fitted inhibition curve with a large enough effect; inconclusive = small, poorly fitted or top-dose-only effect; inactive = flat fitted curve, though single readings scatter. Where a SMILES comes first, the peptide text is derived from it.
% is set by controls: 0 for no effect and ±100 for the full control effect.
Note: nearly all actives have a fitted effect of over 65% in size.

Chain of Phospholipid hydroperoxide glutathione peroxidase GPX4 (Homo sapiens) (P36969 whole entry, looked up): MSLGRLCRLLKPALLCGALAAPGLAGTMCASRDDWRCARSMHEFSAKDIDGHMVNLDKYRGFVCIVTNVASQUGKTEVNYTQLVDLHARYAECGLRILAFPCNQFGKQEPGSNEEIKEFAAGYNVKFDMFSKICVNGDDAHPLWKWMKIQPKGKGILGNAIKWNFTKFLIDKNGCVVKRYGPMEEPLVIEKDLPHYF
Chain of Glutathione peroxidase 1 (Homo sapiens) (P07203 whole entry, looked up): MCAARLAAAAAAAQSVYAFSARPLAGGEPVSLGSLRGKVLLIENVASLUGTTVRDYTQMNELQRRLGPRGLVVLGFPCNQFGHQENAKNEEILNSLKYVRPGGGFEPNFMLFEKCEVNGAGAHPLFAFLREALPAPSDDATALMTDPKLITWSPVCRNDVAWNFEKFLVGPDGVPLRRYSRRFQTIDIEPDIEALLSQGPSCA

The target in the first assay is Glutathione peroxidase 1 (Homo sapiens) (UniProt P07203). Kind of assay: Primary qHTS Assay for Inhibitors of Recombinant Selenoprotein Glutathione Peroxidase 1 (GPX1) (AID 1845191). The settings on record: recombinant GPX1, GR-coupled NADPH fluorescence, 15 min; series mostly up to 48.8 µM; activity, negative = inhibition: at the top concentration. Summed up:
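GR-coupled assay: compounds preincubated 30 min at room temperature with GPX1, then reaction started with CHP; final 10 nM GPX1, 1 mM GSH, 0.5 mM CHP, 0.5 mM NADPH, 100 nM GR, 0.01% BSA, pH 7.5 Tris buffer. NADPH fluorescence (340/450 nm) read at 0 and 15 min.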
In general terms: qHTS replaces the single test concentration by a dilution series.
For `COc1ccc([C@@H](O)[C@@H](C)Oc2ccc([C@H]3O[C@H](c4ccc(O[C@H](C)[C@H](O)c5ccc(OC)c(OC)c5)c(OC)c4)[C@H](C)[C@H]3C)cc2OC)cc1OC`, the “activity, negative = inhibition” value was -16.4% (inactive). For `CN1CCN(C(=O)[C@H]2[C@@H](C(=O)O)[C@H]3CC[C@@H]2O3)CC1`, the outcome is “inactive [at 9.52 µM]”. Take `CN(C)CCOc1ccc(-c2nc(-c3ccc4c(c3)CC/C4=N\O)c(-c3ccncc3)[nH]2)cc1`: the outcome was inactive. Consider `Cc1cc(C)cc(Oc2ccc(CNC(=O)[C@H](C)N)cc2C)c1`, for which the outcome was inactive.

In the case of `CCn1c(=O)c2c(nc(/C=C/c3ccc(OC)c(OC)c3)n2C)n(CC)c1=O`, the “activity, negative = inhibition” value was -4.1% (inactive). `N=C(N)c1ccc2nc(-c3cc(CC(=O)N[C@@H](CC(=O)O)C(=O)O)cc(-c4cc(S(N)(=O)=O)ccc4O)c3O)[nH]c2c1`: the outcome was inactive.

On to `O=C(/C=C/N1C[C@H]2C[C@@H]1CN2c1ccccn1)c1ccccc1O`, for which the outcome was inactive. For `O=C(Nc1ccccc1)Nc1ccc(-c2ccc(C(=O)[C@@H]3CCC[C@H]3C(=O)O)cc2)cc1`, the “activity, negative = inhibition” value is -8.4% (inactive). Turning to `Cc1ncsc1-c1ccc([C@H](C)NC(=O)[C@@H]2C[C@@H](O)CN2C(=O)[C@@H](NC(=O)COCCCOCCNC(=O)C[C@@H]2N=C(c3ccc(Cl)cc3)c3c(sc(C)c3C)-n3c(C)nnc32)C(C)(C)C)cc1`, the outcome was inactive. On to `O=C(O)C[C@H]1CCc2c1[nH]c1ccc(OCc3ccc(C4CCCC4)c(C(F)(F)F)c3)cc21`, for which the result was inactive. On to `CC/C(=C(/c1ccc(O)cc1)c1ccc(OCCNC)cc1)c1ccccc1`, for which the outcome was inactive. As for `CC(C)(O)CNc1ncc(-c2ccnc(Nc3ccncc3)n2)c(CC2CC2)n1`, the “activity, negative = inhibition” value is 3.18% (inactive). Consider `O=c1[nH]nc2c3c(cccc13)NC(CN1Cc3ccccc3C1)=N2`, for which the outcome was inactive. Turning to `CCNCCS(=O)(=O)NC[C@@]1(c2ccccc2)SC(NC(=O)C(C)(C)C)=NN1C(=O)C(C)(C)C`, the result was inactive.

`N[C@@H](CCC(=O)O)C(=O)N[C@@H](Cc1c[nH]c2ccccc12)C(=O)O` (H-Glu-Trp-OH): the outcome was inactive. Regarding `C=C1/C(=C\C=C2/CCC[C@]3(C)[C@@H]([C@H](C)CCCC(C)(C)O)CC[C@@H]23)C[C@@H](O)C[C@@H]1O`, the Potency entry is “inactive”. As for `CN1C[C@@H]2c3ccccc3Oc3ccc(Cl)cc3[C@H]2C1`, the outcome was inactive.

Consider `Cc1ccc(NC(=O)[C@H]2CCCN(C(=O)c3c(C)cccc3F)[C@H]2c2ccc(NC3CCCC3)cc2)cc1C(F)(F)F`, for which the “activity, negative = inhibition” value is 4.94% (inactive). As to `CCCc1cc(C(=O)N[C@H](Cc2ccc(-c3cccc(OC(F)(F)F)c3)nc2)C(=O)N[C@@H]2CCNC2)sc1C`, the outcome was inactive. As for `CCS(=O)(=O)Nc1ccc(Oc2ccc(F)cc2F)c(-c2cn(C)c(=O)c3[nH]ccc23)c1`, the “activity, negative = inhibition” value is -17.5% (inactive).

As to `NC(=O)c1cnc2[nH]ccc2c1NC1C2CC3C[C@H]1CC(O)(C3)C2` (stereo partly drawn), the outcome was inactive. Turning to `CCC1CCCCN1C(=O)n1ncc(C(O)(c2ccccc2)c2ccccc2)n1` (stereo not drawn), the outcome was inactive.

`NS(=O)(=O)c1ccc(S(=O)(=O)Nc2cccc3c(Cl)c[nH]c23)cc1`: the outcome was inactive. Take `O=C(C[C@@H]1C/C=C\CCC(=O)O[C@H](c2ccccc2)CNC1=O)NCc1ccc(Cl)cc1`: the outcome was inactive.

A further assay concerns the target Phospholipid hydroperoxide glutathione peroxidase GPX4 (Homo sapiens) (UniProt P36969). Kind of assay: Primary qHTS Assay for Inhibitors of Recombinant Selenoprotein Glutathione Peroxidase 4 (GPX4) (AID 1845192). Note: potency is the fitted concentration of half-maximal effect. The settings on record: recombinant GPX4, GR-coupled NADPH fluorescence, 15 min; series mostly up to 50 µM; activity change, negative = inhibition: at the top concentration. Summed up: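 GR-coupled assay: recombinant GPX4 preincubated 30 min with compound at room temperature; final 200 nM GPX4, 1 mM GSH, 0.5 mM cumene hydroperoxide, 0.5 mM NADPH, 100 nM GR, 0.01% BSA, pH 7.5 Tris. NADPH fluorescence (340/450 nm) read at 0 and 15 min.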
Consider `COc1ccc([C@@H](O)[C@@H](C)Oc2ccc([C@H]3O[C@H](c4ccc(O[C@H](C)[C@H](O)c5ccc(OC)c(OC)c5)c(OC)c4)[C@H](C)[C@H]3C)cc2OC)cc1OC`, for which the “activity change, negative = inhibition” value was -17.1% (inactive).

For the compound `CN1CCN(C(=O)[C@H]2[C@@H](C(=O)O)[C@H]3CC[C@@H]2O3)CC1`, the activity change, negative = inhibition was 3.36% [at 9.73 µM] (inactive). For the compound `CN1C(=O)[C@@H](NC(=O)c2cc(Cc3ccccc3)on2)COc2ccccc21`, the “activity change, negative = inhibition” value was -3.73% (inactive). As to `CN(C)CCOc1ccc(-c2nc(-c3ccc4c(c3)CC/C4=N\O)c(-c3ccncc3)[nH]2)cc1`, the “activity change, negative = inhibition” value was -18.3% (inactive). In the case of `CC(=O)N[C@H]1[C@H](O[C@@H]2c3ccc(c(Cl)c3)Oc3cc4cc(c3O[C@@H]3O[C@H](CO)[C@@H](O)[C@H](O)[C@H]3NC(=O)CCCCCCCC(C)C)Oc3ccc(cc3Cl)C[C@H]3NC(=O)[C@H](N)c5ccc(O)c(c5)Oc5cc(O)cc(c5)[C@H](NC3=O)C(=O)N[C@H]4C(=O)N[C@H]3C(=O)N[C@@H]2C(=O)N[C@@H](C(=O)O)c2cc(O)cc(O[C@H]4O[C@H](CO)[C@@H](O)[C@H](O)[C@@H]4O)c2-c2cc3ccc2O)O[C@H](CO)[C@@H](O)[C@@H]1O`, the result was inactive.

In the case of `Cc1cc(C)cc(Oc2ccc(CNC(=O)[C@H](C)N)cc2C)c1`, the “activity change, negative = inhibition” value was 0.615% (inactive). For `CCn1c(=O)c2c(nc(/C=C/c3ccc(OC)c(OC)c3)n2C)n(CC)c1=O`, the “activity change, negative = inhibition” value is -0.651% (inactive). `N=C(N)c1ccc2nc(-c3cc(CC(=O)N[C@@H](CC(=O)O)C(=O)O)cc(-c4cc(S(N)(=O)=O)ccc4O)c3O)[nH]c2c1`: the “activity change, negative = inhibition” value was 1.44% (inactive). As for `O=C(/C=C/N1C[C@H]2C[C@@H]1CN2c1ccccn1)c1ccccc1O`, the “activity change, negative = inhibition” value was 2.42% (inactive). On to `O=C(Nc1ccccc1)Nc1ccc(-c2ccc(C(=O)[C@@H]3CCC[C@H]3C(=O)O)cc2)cc1`, for which the Potency was 12.8 µM (active). In the case of `Cc1ncsc1-c1ccc([C@H](C)NC(=O)[C@@H]2C[C@@H](O)CN2C(=O)[C@@H](NC(=O)COCCCOCCNC(=O)C[C@@H]2N=C(c3ccc(Cl)cc3)c3c(sc(C)c3C)-n3c(C)nnc32)C(C)(C)C)cc1`, the “activity change, negative = inhibition” value was -7.21% (inactive). Turning to `CC/C(=C(/c1ccc(O)cc1)c1ccc(OCCNC)cc1)c1ccccc1`, the “activity change, negative = inhibition” value was -12.1% (inactive). For the compound `COc1cc(N2CCN(C)CC2)ccc1Nc1ncc2c(n1)N(C)c1ccccc1C(=O)N2C`, the “activity change, negative = inhibition” value is -14.4% (inactive). Same read-out and setting: under `CC(C)(O)CNc1ncc(-c2ccnc(Nc3ccncc3)n2)c(CC2CC2)n1` stands -3.56% (inactive). Still for that read-out and setting: under `O=c1[nH]nc2c3c(cccc13)NC(CN1Cc3ccccc3C1)=N2` stands -16.5% (inactive). With `CCNCCS(=O)(=O)NC[C@@]1(c2ccccc2)SC(NC(=O)C(C)(C)C)=NN1C(=O)C(C)(C)C`, the result was inactive. As to `Cc1cnc(NC(=O)c2cc(Oc3cnc(C(=O)N(C)C)nc3)c3cc(C)oc3c2)cn1`, the “activity change, negative = inhibition” value is 3.55% (inactive). Regarding `N[C@@H](CCC(=O)O)C(=O)N[C@@H](Cc1c[nH]c2ccccc12)C(=O)O` (H-Glu-Trp-OH), the “activity change, negative = inhibition” value was -3.48% (inactive). As for `C=C1/C(=C\C=C2/CCC[C@]3(C)[C@@H]([C@H](C)CCCC(C)(C)O)CC[C@@H]23)C[C@@H](O)C[C@@H]1O`, the “activity change, negative = inhibition” value is -17.6% (inactive). Consider `CCn1c(=O)c(-c2ccc(-c3cncc(C)n3)cc2Cl)cc2cnc(NCCC3CCN(C)CC3)nc21`, for which the activity change, negative = inhibition is -3.33% [at 4.52 µM] (inactive). Consider `Cc1c(C(=O)Nc2ccc(Oc3ccnc4[nH]cc(-c5ccccc5)c34)c(F)c2)c(=O)n(-c2ccc(F)cc2)n1C`, for which the “activity change, negative = inhibition” value was -20.6% (inactive).

On to `CN1C[C@@H]2c3ccccc3Oc3ccc(Cl)cc3[C@H]2C1`, for which the “activity change, negative = inhibition” value was -6.06% (inactive).

`CCS(=O)(=O)Nc1ccc(Oc2ccc(F)cc2F)c(-c2cn(C)c(=O)c3[nH]ccc23)c1`: the “activity change, negative = inhibition” value was -15.4% (inactive). As to `NC(=O)c1cnc2[nH]ccc2c1NC1C2CC3C[C@H]1CC(O)(C3)C2` (stereo partly drawn), the “activity change, negative = inhibition” value is -10.5% (inactive). Regarding `CCOc1cc(/C=C2/C(=O)N(c3ccccc3)N=C2C)cc(Cl)c1OCC(=O)OC`, the “activity change, negative = inhibition” value was -16.7% (inactive).

Regarding `CCC1CCCCN1C(=O)n1ncc(C(O)(c2ccccc2)c2ccccc2)n1` (stereo not drawn), the “activity change, negative = inhibition” value is -5.17% (inactive). Turning to `NS(=O)(=O)c1ccc(S(=O)(=O)Nc2cccc3c(Cl)c[nH]c23)cc1`, the “activity change, negative = inhibition” value was -28.1% (inactive). As for `O=C(C[C@@H]1C/C=C\CCC(=O)O[C@H](c2ccccc2)CNC1=O)NCc1ccc(Cl)cc1`, the “activity change, negative = inhibition” value was 2.82% (inactive). Same read-out and setting: under `Cc1nc(C)c(CN2CCN(C(c3ccc(F)cc3)c3ccc(F)cc3)CC2)nc1C` stands 3.53% (inactive).
